Measurements as given in PubChem BioAssay AID2013 (Sanford-Burnham Center for Chemical Genomics, 2009).
Out of some 290,000 compounds screened, about 370 (0.13%) were called active. Shown is part of a subset that was picked to be rich in actives. Results with a measured potency or affinity are listed apart. Unmarked numbers belong to inactive results.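 Rule for the calls: active = spots per cell inhibited over 60%, with over 100 cells counted and total cytoplasm intensity under 500,000; inconclusive = wells with under 100 cells, flagged as likely toxic; inactive = the rest.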

Molecular target: G-protein coupled receptor 55 (Homo sapiens) (UniProt Q9Y2T6)
Sequence (Q9Y2T6 whole entry, looked up): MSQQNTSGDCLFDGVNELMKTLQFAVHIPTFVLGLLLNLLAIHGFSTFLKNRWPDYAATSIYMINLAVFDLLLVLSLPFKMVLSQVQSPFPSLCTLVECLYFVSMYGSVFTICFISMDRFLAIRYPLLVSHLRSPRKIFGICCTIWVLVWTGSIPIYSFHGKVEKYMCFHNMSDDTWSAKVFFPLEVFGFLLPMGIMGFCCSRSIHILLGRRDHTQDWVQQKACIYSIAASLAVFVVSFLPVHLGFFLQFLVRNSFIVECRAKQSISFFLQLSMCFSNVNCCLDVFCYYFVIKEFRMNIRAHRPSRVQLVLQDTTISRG
Assay: inhibition of LPI-stimulated GPR55 beta-arrestin translocation – imaging, U2OS, beta-arrestin-GFP, LPI agonist, primary screen (AID 2013);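 note: U2OS cells stably carrying GPR55 and arrestin-GFP stimulated by 5 µM LPI near EC80; imaged beta-arrestin-GFP aggregate spots per cell after agonist stimulation; plate controls were LPI-stimulated DMSO wells for no effect and DMSO wells without LPI for full effect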
Conditions: LPI antagonism, at 10 µM, stronger effect = higher value

SMILES | inhibition
O=C(/C=C/c1ccco1)NC(=S)Nc1ccccc1N1CCCC1 | 23%
COc1ccc(N2C(=O)CCC2=O)c(OC)c1 | 1.4%
CCOC(=O)c1cc2c(=O)n3cccc(C)c3nc2n(C)c1=N | 4.1%
COc1ccc(NC(=O)/C(Cl)=C(/Cl)S(=O)(=O)Cc2ccc(C)cc2)cn1 | -0.1%
COc1ccc(C(=O)NCC(=O)N2CCC3(CC2)NCCc2[nH]cnc23)cc1 | -11.2%
Cc1ccc(-c2ccc(/C=C3\SC(N4CCOCC4)=NC3=O)o2)cc1 | 16.2%
O=C1CC(N2CCN(c3ccccn3)CC2)C(=O)N1c1ccc(Cl)cc1 (centres undefined) | -0.1%
O=C1NC(=O)/C(=C\c2cn(CC(=O)N3CCOCC3)c3ccccc23)S1 | -3.8%
O=C1/C(=C/c2cccnc2)SC(=S)N1C1CCS(=O)(=O)C1 (centres undefined) | 3.6%
CCOC(=O)c1nc(Nc2ccc(C)cc2)c2ccccc2n1 | 11.6%
CCOC(=O)CC1C(=O)NCCN1c1nc2ccc(C)cn2c(=O)c1/C=C1\SC(=S)N(C(C)CC)C1=O (centres undefined) | 70.2% (active)
COc1cc(CNCCO)cc(Cl)c1OCc1ccccc1Cl | 14.7%
CC(C)C(=O)Nc1ccc2c(c1)nc(CCN1CCCCC1)n2C | -5.6%
CCCCOC(=O)CSC(=S)N(C)Cc1cccs1 | -12.9%
Cc1ccc(C(C)C)c(OCC(O)CN2CCc3ccccc3C2)c1 (centres undefined) | 2.1%
Cc1nc(-c2ccc(Cl)cc2)sc1C1(C)CC(c2cccc(Cl)c2)=NO1 (centres undefined) | 2.4%
COc1ccc(S(=O)(=O)Nc2ccc(S(=O)(=O)Nc3ccc(F)cc3)cc2)cc1C | 17.8%
O=C(NCC(=O)N1CCN(S(=O)(=O)/C=C/c2ccccc2)CC1)c1ccc(Cl)cc1 | 10.1%
COC(=O)c1c(NC(NC(=O)C(C)C)C(Cl)(Cl)Cl)sc2c1CCC2 (centres undefined) | -7.5%
O=C(COc1ccccc1F)NCC(c1ccco1)N1CCCC1 (centres undefined) | 24.1%
CCOC(=O)N1CCN(C(=O)CS(=O)Cc2nc(-c3cccc(C)c3)oc2C)CC1 (centres undefined) | -4.3%
CN(C(=O)C1CCC1C(=O)O)c1nc(-c2ccc(Cl)s2)cs1 (centres undefined) | 11.8%
COc1cc(C2C(C#N)=C(N)Oc3c2c(-c2ccccc2)nn3-c2ccccc2)cc(OC)c1OC (centres undefined) | -13.1%
COc1cc(NC(=O)CN2C(=O)CN(C)C2=O)c(C)cc1[N+](=O)[O-] | 10.3%
